Reference: PubChem BioAssay AID1159580 (chemical genetic matrix, 2015)
The campaign covered roughly 5,500 compounds. About 2,000 (36%) were called active. Roughly 18% stayed inconclusive and do not appear here. No stated cut-off is given here; in the data, active means normalized growth mostly below about 0.91 (no sharp cut-off); inconclusive means no clear call, values can overlap the other calls; inactive means mostly above about 0.92. This is one part of the list.

Test: chemical genetic growth profiling, strain panel (AID 1159580);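 further: tested at 20 µM; growth read once vehicle control cultures reached saturation at 30 °C; 1 = growth at the plate median or of vehicle wells; lower values mean less growth of the strain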
Conditions: growth OD
[1] = S. cerevisiae deletion strains, locus YGR078C, strain PAC10, active compounds read low
[2] = S. cerevisiae deletion strains, locus YNL153C, strain GIM3, active compounds read low

Measured: normalized growth

CNc1cc(NS(=O)(=O)c2ccc(N)cc2)nc(NC)n1
inactive: S. cerevisiae deletion strains, locus YAL040C, strain CLN3, active compounds read low 0.991 | S. cerevisiae deletion strains, locus YCL061C, strain MRC1 (second series), active compounds read low 0.986 | S. cerevisiae deletion strains, locus YDR363W, strain ESC2, active compounds read low 0.974 | S. cerevisiae deletion strains, locus YER002W, strain NOP16, active compounds read low 0.98 | [1] 0.994 | S. cerevisiae deletion strains, locus YMR307W, strain GAS1, active compounds read low 1 | [2] 1.01 | S. cerevisiae deletion strains, locus YNL175C, strain NOP13, active compounds read low 0.993 | S. cerevisiae deletion strains, locus YNL197C, strain WHI3, active compounds read low 0.991 | S. cerevisiae deletion strains, locus YNL224C, strain SQS1, active compounds read low 0.994 | S. cerevisiae deletion strains, locus YOR083W, strain WHI5 (second series), active compounds read low 0.993

CCC(=O)Nc1cc(F)ccc1C
inactive: S. cerevisiae deletion strains, locus YAL013W, strain DEP1, active compounds read low 0.999 | S. cerevisiae deletion strains, locus YBR229C, strain ROT2, active compounds read low 1 | S. cerevisiae deletion strains, locus YDL101C, strain DUN1, active compounds read low 1 | S. cerevisiae deletion strains, locus YDL134C, strain PPH21, active compounds read low 1 | S. cerevisiae deletion strains, locus YDR150W, strain NUM1, active compounds read low 0.968 | S. cerevisiae deletion strains, locus YEL061C, strain CIN8, active compounds read low 0.997 | [1] 1 | S. cerevisiae deletion strains, locus YHR030C, strain SLT2, active compounds read low 0.985 | S. cerevisiae deletion strains, locus YHR087W, strain rtc3, active compounds read low 1.01 | S. cerevisiae deletion strains, locus YJR043C, strain POL32, active compounds read low 0.985 | S. cerevisiae deletion strains, locus YJR075W, strain HOC1, active compounds read low 1 | S. cerevisiae deletion strains, locus YKL190W, strain CNB1, active compounds read low 1.01 | S. cerevisiae deletion strains, locus YLR039C, strain RIC1, active compounds read low 1.01 | S. cerevisiae deletion strains, locus YLR058C, strain SHM2 (second series), active compounds read low 1 | S. cerevisiae deletion strains, locus YLR085C, strain ARP6, active compounds read low 1.02 | S. cerevisiae deletion strains, locus YLR262C, strain YPT6, active compounds read low 1.01 | S. cerevisiae deletion strains, locus YML094W, strain GIM5, active compounds read low 1.01 | S. cerevisiae deletion strains, locus YMR219W, strain ESC1, active compounds read low 0.997 | S. cerevisiae deletion strains, locus YMR263W, strain SAP30, active compounds read low 0.996 | S. cerevisiae deletion strains, locus YNL128W, strain TEP1, active compounds read low 0.998 | [2] 0.987 | S. cerevisiae deletion strains, locus YNL298W, strain CLA4 (second series), active compounds read low 1.01 | S. cerevisiae deletion strains, locus YNL322C, strain KRE1, active compounds read low 0.997 | S. cerevisiae deletion strains, locus YNR030W, strain Alg12, active compounds read low 1.01 | S. cerevisiae deletion strains, locus YPL055C, strain LGE1, active compounds read low 1.09 | S. cerevisiae deletion strains, locus YPL241C, strain CIN2, active compounds read low 0.89 | S. cerevisiae deletion strains, locus YPR135W, strain CTF4, active compounds read low 0.987 | S. cerevisiae strains, strain wild type, active compounds read low 1.01
